# Data reported in PubChem BioAssay (NCATS).
# Unmarked numbers belong to inactive results. Results filed as inconclusive are left out. Where a call stands in place of a potency, no number is given. Activity calls are given as the source filed them. Calls follow the shape of the dose curve; as a rule, active = well fitted curve in the direction sought with a large enough effect; inconclusive = small, poorly fitted or top-dose-only effect, or another doubt; inactive = no such curve, though single readings can be large; an effect the other way counts as inactive or inconclusive.
# Legend:
# [1] = target: Phospholipid hydroperoxide glutathione peroxidase GPX4 (Homo sapiens) (UniProt P36969); test: Primary qHTS Assay for Inhibitors of Recombinant Selenoprotein Glutathione Peroxidase 4 (GPX4) (AID 1845192); also: nearly all actives have a fitted effect of over 65% in size; as to activity change, negative = inhibition: series mostly up to about 50 µM
# Method in brief: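 NADPH consumption, followed by fluorescence at 340/450 nm between 0 and 15 min, reports GPX4 activity via coupled glutathione reductase (100 nM). Enzyme 200 nM was pre-exposed to compound 30 min; 0.5 mM cumene hydroperoxide and 1 mM GSH served as substrates.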
# [2] = target: Luciferin 4-monooxygenase (Photinus pyralis) (UniProt P08659); test: Primary firefly luciferase (FLuc) qHTS assay for identification of artifact compounds. (AID 1845220); also: nearly all actives have a fitted effect of over 60% in size; as to activity change, negative = inhibition: series mostly up to about 54 µM
# Method in brief: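 Compounds sat 15 min at room temperature with 10 uM luciferin and 10 uM ATP (pH 7.6 Tris acetate). Firefly luciferase (10 nM final) was then added, and luminescence was read 5 min later. Data normalized to no-enzyme and DMSO controls were Hill-fitted.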
# [3] = Primary fluorescence-based thiol-reactive (MSTI) qHTS assay for identification of artifact compounds. (AID 1845221); also: nearly all actives have a fitted effect of over 65% in size; also: potency is read from the fitted curve at half-maximal effect;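 as to activity change, negative = thiol reactive: series mostly up to about 54 µM; thiol-reactive compounds lower the probe fluorescence signal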
# Method in brief: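 Thiol-reactive compounds detected by quenching of 4 uM MSTI fluorescence (525/598 nm) after 1 h room-temperature dark incubation in PBS pH 7.4, 2% DMSO. qHTS titration; percent inhibition Hill-fitted against Acetyl-MSTI/MSTI controls.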
# [4] = tested on: Nanoluciferase (engineered Oplophorus gracilirostris luciferase); test: Primary Nanoluciferase (NLuc) qHTS assay for identification of artifact compounds. (AID 1845222); also: series mostly up to about 54 µM
# Method in brief: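 Luminescence from secreted NLuc (filtered, 1:55-diluted S16 cell medium) read 5 min after Nano-Glo substrate; compounds preincubated 15 min, RT. Hill fits of inhibition normalized to DMSO and no-enzyme.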
# [5] = Primary redox qHTS assay for identification of artifact compounds. (AID 1845223)
# Method in brief: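 Amplex Red (25 uM) and HRP (250 mU/mL) in HBSS, with compounds for 15 min, then 250 uM DTT for 30 min, room temperature, dark. Fluorescence 525/598 nm read; normalized to DMSO and 10 uM DA3003; Hill fit.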
# Phospholipid hydroperoxide glutathione peroxidase GPX4 (Homo sapiens), sequence (P36969 whole entry, looked up): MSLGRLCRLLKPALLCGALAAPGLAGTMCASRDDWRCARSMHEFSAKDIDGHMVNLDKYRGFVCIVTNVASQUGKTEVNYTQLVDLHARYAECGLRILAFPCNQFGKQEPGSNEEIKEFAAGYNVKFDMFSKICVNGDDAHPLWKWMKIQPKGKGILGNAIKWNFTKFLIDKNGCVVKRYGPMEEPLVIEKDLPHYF
SMILES,Potency [1],Potency [2],Potency [3],Potency [4],Potency [5],"activity change, negative = inhibition [1]","activity change, negative = inhibition [2]","activity change, negative = thiol reactive [3]","activity, negative = inhibition [4]",redox activity (% of DA3003) [5]
CC[C@]12C=CCN3CC[C@@]4(c5cc([C@@]6(C(=O)OC)C[C@H]7C[C@@H](C(C)(F)F)CN(Cc8c6[nH]c6ccccc86)C7)c(OC)cc5N(C)[C@H]4[C@@](O)(C(=O)OC)[C@@H]1OC(C)=O)[C@@H]32,inactive,inactive,inactive,inactive,inactive,–,–,–,–,–
C=C1C(=O)OC2CC(C)=C(C(C)CCCO)C(O)C12 (stereo not given),inactive,inactive,5.97 µM (active),inactive,inactive,–,–,–,–,–
C[C@@H]1O[C@@H](O[C@@H]2[C@@H](O)[C@H](O[C@H]3[C@H](O[C@H]4CC[C@@]5(C)C(CC[C@]6(C)C5CC=C5[C@@H]7CC(C)(C)CC[C@]7(C(=O)O[C@@H]7O[C@H](CO)[C@@H](O)[C@H](O)[C@H]7O[C@@H]7O[C@@H](C)[C@H](O[C@@H]8O[C@@H](C)[C@H](O)[C@@H](O)[C@H]8O)[C@@H](O)[C@H]7O)CC[C@]56C)[C@@]4(C)CO)O[C@H](C(=O)O)[C@@H](O)[C@@H]3O)O[C@H](CO)[C@H]2O)[C@H](O)[C@H](O)[C@H]1O (stereo not given in full),–,–,–,–,–,1.11% [at 9.73 µM],-1.57% [at 11.6 µM],155% [at 11.5 µM],0% [at 11.6 µM],1.07% [at 11.5 µM]
C=C(C)[C@@H]1CC[C@]2(C)CC[C@]3(C)[C@H](CC[C@@H]4[C@@]5(C)CC[C@@H](O)C(C)(C)[C@@H]5CC[C@]43C)[C@@H]12,inactive,inactive,inactive,inactive,inactive,–,–,–,–,–
CC12CCC(=O)C=C1C(O)CC1C2C(O)CC2(C)C1CC[C@]2(O)C(=O)CO (stereo not given in full),inactive,–,–,–,–,–,2.02% [at 11.6 µM],-1.91% [at 11.5 µM],4.05% [at 11.6 µM],-2.06% [at 11.5 µM]
Cc1nc(NC(=O)N2CCCC2C(N)=O)sc1-c1csc(C(C)(C)C)n1 (stereo not given),inactive,inactive,inactive,inactive,inactive,–,–,–,–,–
CCNCc1nc2c(N)nc3ccccc3c2n1CC(C)(C)O,inactive,inactive,inactive,inactive,inactive,–,–,–,–,–
CC1(C)CCC[C@@]2(C)C1[C@H](OC(=O)/C=C/C=C/C(=O)O)C=C1COC(=O)[C@@]12O (stereo not given in full),inactive,inactive,inactive,inactive,inactive,–,–,–,–,–
C[C@@H]1CCN(C(=O)N2CCCC2)C[C@@H]1N(C)c1ncnc2[nH]ccc12,inactive,inactive,inactive,inactive,inactive,–,–,–,–,–
CN(C)C/C=C/C(=O)Nc1cccc(C(=O)Nc2cccc(Nc3ncc(Cl)c(-c4c[nH]c5ccccc45)n3)c2)c1,inactive,inactive,inactive,inactive,inactive,–,–,–,–,–
Cc1cc(O)c(-c2ccc([C@@H](C)CN(C)C)cc2)c2c1[nH]c(=O)c1sccc12,inactive,inactive,inactive,inactive,inactive,–,–,–,–,–
COc1c2c(cc3c1-c1c(cc4c(c1OC)OCO4)CC(C)C(C)C3)OCO2 (stereo not given),inactive,inactive,inactive,inactive,inactive,–,–,–,–,–
C/C(=C\CCC1(C)C2CCC(C2)C1(C)O)C(=O)O (stereo not given),inactive,inactive,inactive,inactive,inactive,–,–,–,–,–
Nc1ncnc2c1ncn2CCNCCCCCO,inactive,inactive,inactive,inactive,inactive,–,–,–,–,–
CCOc1cc2ncc(C#N)c(Nc3ccc(F)c(Cl)c3)c2cc1NC(=O)/C=C/CN(C)C,inactive,inactive,inactive,inactive,inactive,–,–,–,–,–
C=C1CCC[C@]2(C)CC[C@@H](C(=C)C(=O)O)[C@H](O)[C@@H]12,inactive,inactive,inactive,inactive,inactive,–,–,–,–,–
CC1(c2nc3c(C(N)=O)cccc3[nH]2)CCCN1 (stereo not given),inactive,inactive,inactive,inactive,inactive,–,–,–,–,–
C=C1C[C@]23C[C@H]1CC[C@H]2[C@@]1(C)CCC[C@@]2(C)C(=O)O[C@@H]([C@@H]3O)[C@@H]12,inactive,inactive,inactive,inactive,inactive,–,–,–,–,–
CC(C)(O)/C=C/CC(C)(O)C1C(O)CC2(C)C3CCC4C(C)(C)C(=O)CCC4(C)C3CCC12C (stereo not given),inactive,inactive,inactive,inactive,inactive,–,–,–,–,–
COC(=O)C1=CO[C@@H](O)C2C(CO)=CCC12 (stereo not given in full),inactive,inactive,inactive,inactive,inactive,–,–,–,–,–
CC1(C)CCCC2(C)C1CC(=O)C13CC(CCC12)C(O)(CO)C3 (stereo not given),inactive,inactive,inactive,inactive,inactive,–,–,–,–,–
COc1c2ccoc2cc2oc(CO[C@@H]3O[C@H](CO)[C@@H](O)[C@H](O)[C@H]3O)cc(=O)c12,inactive,inactive,inactive,inactive,inactive,–,–,–,–,–
C=C1C[C@]23C[C@H]1[C@@H](O)C[C@H]2[C@@]12C=C[C@H](O)[C@@](C)(C(=O)O1)[C@H]2[C@@H]3C(=O)O,inactive,inactive,inactive,inactive,inactive,–,–,–,–,–
CO[C@H]1C[C@@H]2CC[C@@H](C)[C@@](O)(O2)C(=O)C(=O)N2CCCC[C@H]2C(=O)O[C@H]([C@H](C)C[C@@H]2CC[C@@H](OP(C)(C)=O)[C@H](OC)C2)CC(=O)[C@H](C)/C=C(\C)[C@@H](O)[C@@H](OC)C(=O)[C@H](C)C[C@H](C)/C=C/C=C/C=C/1C,inactive,inactive,inactive,inactive,inactive,–,–,–,–,–
